Values joined by “and” are separate entries in the source; they are usually repeats but may differ in a detail not shown here. Identical values can stand only once. Inconclusive results are not listed. Where a structure was tested more than once in an assay, its records may differ in their call. Active and inactive are the calls of the source. Unless noted, calls come from the whole dose curve; as a rule, active = well fitted curve in the direction sought with a large enough effect in the repeat runs; inconclusive = weak or mixed curves; inactive = no such curve, though single readings can be large; an effect the other way counts as inactive or inconclusive.

The text below walks through data of PubChem BioAssay (Tox21).

Test [1] addresses Peroxisome proliferator-activated receptor delta (Homo sapiens) (UniProt Q03181). The test can be described thus: qHTS assay to identify small molecule agonists of the peroxisome proliferator-activated receptor delta (PPARd) signaling pathway (AID 743212; calls by dose curve). Put shortly:
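Tox21 library screened in GeneBLAzer PPARd UAS-bla HEK293H cells. After compound treatment at 37 C, a FRET-based beta-lactamase substrate was applied for 2 h and fluorescence recorded.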
For orientation: Quantitative high-throughput screening tests each substance at several concentrations.

The target is the same in test [2]. The test can be described thus: qHTS assay to identify small molecule antagonists of the peroxisome proliferator-activated receptor delta (PPARd) signaling pathway (AID 743215; active = well fitted inhibition curve with a large enough effect in the signal ratio in the repeat runs, not every such curve was filed as active; the % refers to the signal ratio;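 note: cells stimulated with agonist L165041 at 300 nM final during compound exposure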; note: potency is the fitted concentration of half-maximal effect). Put shortly: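 Here, a reporter line (HEK293H, beta-lactamase under a UAS) measures PPARd signaling. Compounds are tested against agonist L165041 at 300 nM final concentration over 17 h at 37 C, with fluorescence read after substrate.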

Test [3] in a line: qHTS assay to identify small molecule agonists of the farnesoid-X-receptor (FXR) signaling pathway - cell viability counter screen (AID 743218). Note: nearly all actives have a fitted effect of over 45% in size. Note: potency is the fitted concentration of half-maximal effect. Put shortly:
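Quantitative HTS counter screen measuring ATP-based viability via CellTiter-Glo luminescence in HEK 293T cells carrying a UAS-driven beta-lactamase reporter, after 16 h compound exposure at 37 C.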

A short description of test [4]: qHTS assay to identify small molecule antagonists of the farnesoid-X-receptor (FXR) signaling pathway - cell viability counter screen (AID 743221; active = well fitted cell-killing curve with a large enough effect in the repeat runs, not every such curve was filed as active; note: nearly all actives have a fitted effect of over 50% in size; note: potency is the fitted concentration of half-maximal effect). The method, boiled down:
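After a 5 h settling period, FXR-bla HEK 293T cells receive compound and chenodeoxycholic acid (50 uM final) and incubate 16 h at 37 C; CellTiter-Glo luminescence, read after 30 min at room temperature, reports cell viability.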

In test [5] the target is Vitamin D3 receptor (Homo sapiens) (UniProt P11473). The test can be described thus: qHTS assay to identify small molecule agonists of the vitamin D receptor (VDR) signaling pathway (AID 743222; calls by dose curve; note: potency is the fitted concentration of half-maximal effect). The method, boiled down: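 Tox21 cell reporter format: VDR-bla line, 16 h compound exposure in 5% CO2 at 37C, then fluorescence intensity after 2 h with LiveBLAzer B/G FRET substrate.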
Vitamin D3 receptor (Homo sapiens), sequence (P11473 whole entry, looked up): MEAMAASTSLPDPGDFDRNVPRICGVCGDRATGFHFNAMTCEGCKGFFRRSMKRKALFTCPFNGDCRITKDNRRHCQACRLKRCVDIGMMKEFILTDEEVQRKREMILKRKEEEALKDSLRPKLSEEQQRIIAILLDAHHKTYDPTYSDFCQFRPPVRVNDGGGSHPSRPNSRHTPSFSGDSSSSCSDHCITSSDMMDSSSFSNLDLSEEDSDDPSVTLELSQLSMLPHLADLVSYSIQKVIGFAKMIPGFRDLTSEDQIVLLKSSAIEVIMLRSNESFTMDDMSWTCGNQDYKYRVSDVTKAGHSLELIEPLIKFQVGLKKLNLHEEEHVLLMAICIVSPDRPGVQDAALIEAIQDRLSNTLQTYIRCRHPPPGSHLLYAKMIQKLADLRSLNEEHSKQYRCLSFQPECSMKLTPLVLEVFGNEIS

The target is the same in test [6]. The experiment in a line: qHTS assay to identify small molecule antagonists of the vitamin D receptor (VDR) signaling pathway (AID 743223; active = well fitted inhibition curve with a large enough effect in the signal ratio in the repeat runs, not every such curve was filed as active; the % refers to the signal ratio; note: potency is the fitted concentration of half-maximal effect). Put shortly:
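Reporter line VDR-bla; stimulus 1alpha,25-(OH)2 vitamin D3, 3 nM final; compound co-addition, 16 h 37C/5% CO2; LiveBLAzer B/G substrate 2 h RT; fluorescence intensity.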

A short description of test [7]: qHTS assay to identify small molecule agonists of the vitamin D receptor (VDR) signaling pathway - cell viability counter screen (AID 743224). Note: nearly all actives have a fitted effect of over 50% in size. Note: potency is the fitted concentration of half-maximal effect. Put shortly: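 CellTiter-Glo viability readout on VDR-bla cells, measured after 16 h of compound treatment at 37C in the same wells.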
Test [8] can be described thus: qHTS assay to identify small molecule antagonists of the vitamin D receptor (VDR) signaling pathway - cell viability counter screen (AID 743225). Note: nearly all actives have a fitted effect of over 50% in size. Note: potency is the fitted concentration of half-maximal effect. Put shortly: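 Parallel cytotoxicity test: VDR-UAS-bla HEK 293T, 3 nM (final) 1-alpha,25-dihydroxyvitamin D3 with test compound, 16 h, 37C. Endpoint is CellTiter-Glo luminescence in the same wells.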
Test [9] can be described thus: qHTS assay to identify small molecule agonists of the NFkB signaling pathway - cell viability counter screen (AID 1159515; calls by dose curve; note: nearly all actives have a fitted effect of over 55% in size; note: potency is the fitted concentration of half-maximal effect). Put shortly:
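Tox21 library compounds were tested for cytotoxicity against NFkB-bla ME-180 cells during a 5 hr exposure at 37 C. CellTiter-Glo luminescence served as the viability read-out.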

Test [10] in a line: qHTS assay to identify small molecule agonists of the endoplasmic reticulum stress response signaling pathway - cell viability counter screen (AID 1159517; calls by dose curve; note: nearly all actives have a fitted effect of over 50% in size; note: potency is the fitted concentration of half-maximal effect). The method, boiled down: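 In parallel with the ESRE reporter read, cytotoxicity was scored by CellTiter-Glo luminescence (30 min, room temperature) on HeLa ESRE-bla cells dosed for 5 hr.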
Test [11] addresses Nuclear receptor ROR-gamma (Homo sapiens) (UniProt P51449). The experiment in a line: qHTS assay to identify small molecule antagonists of the retinoid-related orphan receptor gamma (ROR-gamma) signaling pathway (AID 1159521; note: nearly all actives have a fitted effect of over 50% in size; note: potency is the fitted concentration of half-maximal effect). Put shortly: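 Decreased RORE-driven luciferase luminescence indicates antagonism. Tet-on RORγ CHO cells received compound, then 1 uM final doxycycline 2 h later; signal read after 16 h incubation.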

Test [12] can be described thus: qHTS assay to identify small molecule agonists of the AP-1 signaling pathway - cell viability counter screen (AID 1159525; calls by dose curve; note: nearly all actives have a fitted effect of over 55% in size; note: potency is the fitted concentration of half-maximal effect). Put shortly: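 Same-well cytotoxicity counter screen of the Tox21 10K library in ME-180 cells. The readout is ATP-dependent luminescence after 5 h compound treatment. Data are normalised to DMSO and tetra n-octyl ammonium bromide controls.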

The nature of test [13]: qHTS assay to identify small molecule agonists of the RXR signaling pathway - cell viability counter screen (AID 1159529). Note: nearly all actives have a fitted effect of over 50% in size. Note: potency is the fitted concentration of half-maximal effect. Put shortly: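 In this parallel viability measure, GeneBLAzer RXR-alpha HEK 293T cells (2% charcoal-stripped FBS) were given a 5 hr preincubation, treated with compounds 16 hr at 37 C, and read by CellTiter-Glo luminescence.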
Test [14] in a line: qHTS assay to identify small molecule antagonists of the peroxisome proliferator-activated receptor delta (PPARd) signaling pathway - cell viability counter screen (AID 743213). Note: nearly all actives have a fitted effect of over 50% in size. Note: potency is the fitted concentration of half-maximal effect. Put shortly:
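Cytotoxicity counter screen: CellTiter-Glo luminescence read 30 min after addition, in the same wells as the reporter assay. There, PPARd UAS-bla HEK293H cells (3000/well) were treated 17 h at 37 C with compound and 300 nM L165041.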

The nature of test [15]: qHTS assay to identify small molecule antagonists of the retinoid-related orphan receptor gamma (ROR-gamma) signaling pathway - cell viability counter screen (AID 1159520). Note: nearly all actives have a fitted effect of over 50% in size. Note: potency is the fitted concentration of half-maximal effect. Put shortly:
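Tet-on ROR gamma CHO cells were given compounds for 2 hr, then doxycycline hyclate at 1 uM final, and incubated 16 hr at 37 C. Viability was measured as ATP content by CellTiter-Glo luminescence.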

For test [16], the target named is Bile acid receptor (Homo sapiens) (UniProt Q96RI1). The experiment in a line: qHTS assay to identify small molecule antagonists of the farnesoid-X-receptor (FXR) signaling pathway (AID 743217; active = well fitted inhibition curve with a large enough effect in the signal ratio in the repeat runs, not every such curve was filed as active; the % refers to the signal ratio; note: potency is the fitted concentration of half-maximal effect). The method, boiled down: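 Test compounds are pin-transferred onto FXR-bla HEK 293T cells, then chenodeoxycholic acid is added at 50 uM final. After 16 h at 37 °C, LiveBLAzer B/G substrate is applied for 2 h at room temperature and fluorescence read.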
Bile acid receptor (Homo sapiens), sequence (Q96RI1 whole entry, looked up): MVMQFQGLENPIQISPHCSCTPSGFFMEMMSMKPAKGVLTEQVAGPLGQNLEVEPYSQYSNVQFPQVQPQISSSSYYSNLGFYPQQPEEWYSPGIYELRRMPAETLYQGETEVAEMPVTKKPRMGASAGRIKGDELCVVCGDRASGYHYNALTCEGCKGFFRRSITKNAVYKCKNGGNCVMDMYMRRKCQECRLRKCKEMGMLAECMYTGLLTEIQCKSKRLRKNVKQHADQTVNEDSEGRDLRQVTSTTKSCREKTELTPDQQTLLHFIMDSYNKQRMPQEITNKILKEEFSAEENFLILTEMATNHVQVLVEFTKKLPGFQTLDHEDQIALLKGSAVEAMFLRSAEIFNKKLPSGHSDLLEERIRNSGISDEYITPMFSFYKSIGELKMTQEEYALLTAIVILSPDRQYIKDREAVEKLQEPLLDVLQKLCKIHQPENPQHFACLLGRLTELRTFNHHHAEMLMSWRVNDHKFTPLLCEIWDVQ

Test [17] has the same target. The experiment in a line: qHTS assay to identify small molecule agonists of the farnesoid-X-receptor (FXR) signaling pathway (AID 743220; active = well fitted activation curve with a large enough effect in the signal ratio in the repeat runs, not every such curve was filed as active; the % refers to the signal ratio). The method, boiled down:
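FXR-UAS-bla HEK 293T cells carrying a UAS-driven beta-lactamase reporter were plated for 5 h at 37C/5% CO2, then exposed to DMSO-dissolved Tox21 10K compounds for 16 h at 37C. A LiveBLAzer B/G FRET substrate was loaded for 2 h at room temperature before fluorescence reading.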

Test [18] is described as follows: qHTS assay to identify small molecule agonists of the AP-1 signaling pathway (AID 1159526; calls by dose curve).
In test [19] the target is Retinoic acid receptor RXR-alpha (Homo sapiens) (UniProt P19793). The test can be described thus: qHTS assay to identify small molecule agonists of the RXR signaling pathway (AID 1159527; calls by dose curve; note: nearly all actives have a fitted effect of over 35% in size; note: potency is the fitted concentration of half-maximal effect). The method, boiled down: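 16 hr incubation of compound-treated RXR-alpha-UAS-bla HEK 293T cells (2% charcoal-stripped FBS, 37 C) preceded a 2 hr room-temperature LiveBLAzer FRET substrate step and blue/green fluorescence measurement.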
Retinoic acid receptor RXR-alpha (Homo sapiens), sequence (P19793 whole entry, looked up): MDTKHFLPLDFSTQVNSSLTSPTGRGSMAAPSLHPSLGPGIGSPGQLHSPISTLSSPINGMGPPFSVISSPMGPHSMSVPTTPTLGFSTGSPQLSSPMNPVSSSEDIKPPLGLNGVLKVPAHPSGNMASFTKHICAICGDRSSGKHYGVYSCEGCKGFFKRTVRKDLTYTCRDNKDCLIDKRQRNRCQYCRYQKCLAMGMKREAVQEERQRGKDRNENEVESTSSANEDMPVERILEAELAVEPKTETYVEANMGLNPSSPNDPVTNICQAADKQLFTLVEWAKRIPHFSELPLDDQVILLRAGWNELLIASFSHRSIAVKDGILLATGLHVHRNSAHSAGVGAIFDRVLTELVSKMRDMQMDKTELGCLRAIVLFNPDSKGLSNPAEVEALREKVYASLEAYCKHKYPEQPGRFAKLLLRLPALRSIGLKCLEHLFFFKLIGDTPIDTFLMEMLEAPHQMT

Test [20] in a line: qHTS assay to identify small molecule agonists of the endoplasmic reticulum stress response signaling pathway (AID 1159516; active = well fitted activation curve with a large enough effect in the signal ratio in the repeat runs, not every such curve was filed as active; the % refers to the signal ratio). The method, boiled down:
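Fluorescence at 460 and 530 nm (405 nm excitation) reports beta-lactamase from an ER stress response element in HeLa cells treated 5 hr at 37 C.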

Peroxisome proliferator-activated receptor delta (Homo sapiens), sequence (Q03181 whole entry, looked up): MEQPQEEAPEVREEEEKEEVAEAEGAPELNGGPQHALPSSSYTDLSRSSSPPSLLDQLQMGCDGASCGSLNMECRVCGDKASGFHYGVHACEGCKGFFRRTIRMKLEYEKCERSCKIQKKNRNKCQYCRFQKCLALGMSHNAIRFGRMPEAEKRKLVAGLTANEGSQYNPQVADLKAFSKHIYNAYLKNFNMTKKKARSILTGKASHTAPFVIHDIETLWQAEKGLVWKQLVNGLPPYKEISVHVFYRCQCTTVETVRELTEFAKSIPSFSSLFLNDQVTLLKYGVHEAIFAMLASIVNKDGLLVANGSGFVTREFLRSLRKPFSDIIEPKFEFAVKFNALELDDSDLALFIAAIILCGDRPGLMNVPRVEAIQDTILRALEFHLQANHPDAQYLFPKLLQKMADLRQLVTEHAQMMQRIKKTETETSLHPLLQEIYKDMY

As to `CC[C@H]1CN2CCc3cc(OC)c(OC)cc3[C@@H]2C[C@@H]1C[C@H]1NCCc2cc(OC)c(OC)cc21`, the Potency result in test [1], in [4], in test [5], in [8], in [9] and in test [12] was “inactive” in each case. Besides, the Potency result in test [13] was “inactive”. Moreover, the Potency in test [2] was 438 nM (active); in test [3], 27.6 µM (active) and inactive; in [6] it was 492 nM (active); in test [7], 19.6 µM (active) and inactive; in test [10], 6.94 µM (active) and 4.25 µM (active); in [11], 173 nM (active) and 750 nM (active).
In the case of `O=C1OC2(c3ccc(O)cc3Oc3cc(O)ccc32)c2ccccc21`, the Potency entry in [14], in [3], in test [4], in test [7], in test [8] and in test [9] was “inactive” throughout. Further, the Potency result in test [10], in test [15], in test [11], in [12] and in test [13] was “inactive” in each case.
As to `CC(C)(c1ccccc1)c1ccc(Nc2ccc(C(C)(C)c3ccccc3)cc2)cc1`, the Potency entry in test [14], in test [3], in test [4], in test [7], in test [8] and in test [9] was “inactive” each time. Besides, the Potency result in test [10], in test [15], in test [12] and in test [13] was “inactive” throughout. In [11], the Potency was 24.3 µM (active) and inactive.
As to `Nc1cc(S(=O)(=O)O)cc2cc(S(=O)(=O)O)cc(O)c12`, the Potency result in test [14], in [16], in [3], in [17], in test [4] and in test [6] was “inactive” in each case. In addition, the Potency result in test [7], in [8], in [9], in test [10], in test [15] and in test [12] was “inactive” each time. The Potency result in test [18] and in test [13] was “inactive” in each case. The Potency in test [5] is 24.4 µM (active); in test [11] it was “inactive and 30.6 µM (active)”; in test [19] it was “inactive and 24.5 µM (active)”.
On to `C=C(C)C1CC=C(C)C(OC(C)=O)C1` (configuration not stated), for which the Potency entry in test [1], in [14], in test [2], in test [16], in test [3] and in test [17] was “inactive” throughout. The Potency result in [4], in test [5], in test [6], in test [7], in [8] and in test [10] was “inactive” each time. In addition, the Potency result in test [15], in test [11], in [12], in test [18], in [19] and in [13] was “inactive” each time. Also, the outcome in [20] was inactive.
Turning to `CCCCCCCCCCCC[N+](C)(C)C`, the Potency in [14] is 54.9 µM (active) and 15.5 µM (active); in test [7], 49 µM (active) and 21.9 µM (active); in test [8] it was 54.9 µM (active); in [11], 24.3 µM (active) and 21.7 µM (active); in test [13], 54.8 µM (active) and 54.9 µM (active) and 49 µM (active). The Potency result in test [16], in test [3], in [17], in test [4], in test [9] and in test [15] was “inactive” in each case. Further, the Potency entry in test [12] and in [18] was “inactive” in each case. Besides, in test [20], the outcome was inactive.
Turning to `CCCCCCCCCCCCc1ccccc1O`, the Potency in test [14] is 24.2 µM (active) and 21.9 µM (active); in test [16] it was 49 µM (active); in test [3], 17.2 µM (active) and 30.9 µM (active); in test [4] it was 43.1 µM (active) and 43.6 µM (active); in [6] it was 15.3 µM (active) and 19.5 µM (active); in test [7] it was 10.8 µM (active) and 19.5 µM (active). Moreover, the Potency in test [9] was 19.2 µM (active) and 21.9 µM (active); in [10] it was 17.2 µM (active) and 24.5 µM (active); in test [15], 60.3 µM (active) and 27.3 µM (active); in test [11], 67.7 µM (active) and 24.3 µM (active); in test [12], 13.6 µM (active) and 17.4 µM (active); in test [13] it was 17.2 µM (active) and 19.5 µM (active).
